The list is not random: actives were taken first. Their share in the collection is about 5.6%.
PKM2 activator = increases activity of human pyruvate kinase M2; P14618; purified PKM2, Kinase-Glo ATP luminescence, activation; response scale: 0% is enzyme alone, no compound; Potency, µM (highest dose often 57.5 µM), inactives show top-dose activation, usual class: activators; 260,000 tested, 0.34% active; AID 1631; further: potency means the concentration at half of the fitted maximal effect; nearly all actives have a fitted effect of over 55% in size
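Kinase-Glo luminescence reports ATP generated from ADP (0.1 mM) and PEP (0.5 mM) by purified hPK-M2 after 1 h at room temperature, pH 7.2 imidazole buffer; intermediate enzyme activity allows detecting inhibitors and activators.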
RORgamma inh = inhibitors of mouse ROR gamma transcriptional activity | P51450 | Drosophila S2 Gal4-RORgamma UAS-luciferase reporter, 20 h | Potency, µM (top dose mostly 53.6 µM), for the others: at the top dose activity change, negative = inhibition, hits mostly inhibitors | 310,000 tested, 5.4% active | AID 2551; further: potency means the concentration at half of the fitted maximal effect; nearly all actives have a fitted effect of over 60% in size
Target sequence (P51450 whole entry, looked up, the tested form may be a part): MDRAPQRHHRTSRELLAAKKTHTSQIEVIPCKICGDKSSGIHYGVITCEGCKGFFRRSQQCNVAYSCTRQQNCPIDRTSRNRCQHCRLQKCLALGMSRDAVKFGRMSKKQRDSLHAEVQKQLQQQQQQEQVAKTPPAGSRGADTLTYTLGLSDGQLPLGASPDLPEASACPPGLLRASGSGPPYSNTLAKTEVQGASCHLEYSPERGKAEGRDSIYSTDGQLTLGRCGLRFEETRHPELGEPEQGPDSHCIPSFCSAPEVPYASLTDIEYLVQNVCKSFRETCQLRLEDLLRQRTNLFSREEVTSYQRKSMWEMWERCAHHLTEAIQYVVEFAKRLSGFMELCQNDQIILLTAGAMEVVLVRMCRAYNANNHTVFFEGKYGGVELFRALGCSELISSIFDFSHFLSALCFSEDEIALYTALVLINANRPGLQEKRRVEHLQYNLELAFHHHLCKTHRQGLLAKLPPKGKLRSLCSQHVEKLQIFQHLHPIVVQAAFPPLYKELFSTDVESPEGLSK
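Schneider cells (Drosophila), stable Gal4 DBD–ROR gamma + UAS-luc; 1 hr cmpd preincubation; Cu2+ induction 700 uM final; 20 hr ambient; luminescence.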
Gal4-VP16 FLuc = counter-screen for ROR gamma inhibitors: Gal4-VP16 reporter; Drosophila S2 Gal4-VP16 UAS-luciferase, luminescence, 20 h; Potency, µM (highest dose often 53.6 µM), without a hit: at the highest dose activity, negative = inhibition, actives largely listed as inhibitors; 310,000 tested, 3.5% active;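 further: Gal4-VP16 expression switched on by copper sulfate through the metallothionein promoter; potency means the concentration at half of the fitted maximal effect; nearly all actives have a fitted effect of over 50% in size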
CtBP-E1A inh = blocks the CtBP interaction with E1A; activity change, % (no concentration beside the values); AlphaScreen GST-E1A/His-CtBP binding, 1536-well; active compounds read low; 340,000 tested, 0.49% active; in the data active means activity change below about -65%; inconclusive means mostly about -30% to -63%
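GST-E1A and His-tagged CtBP (125 nM each as 5X stock) were preincubated with pin-transferred compound for 2 h at 37 °C in the dark, then glutathione donor and nickel acceptor beads were added for 1 h before AlphaScreen reading.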
Six1-Eya2 inh = blocks human Six1 binding to Eya2; Q15475+O00167; AlphaScreen GST-Six1/His-Eya2 binding, biochemical; active compounds read low; activity change, % (concentration not given with the values); 360,000 tested, 0.56% active; AID 651725; in the data active means activity change below about -65%; inconclusive means mostly about -30% to -63%
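Compounds are tested against tagged Six1 and Eya2 proteins bridged by glutathione donor and nickel acceptor beads; after a one-hour incubation at 37 °C without light, AlphaScreen emission is recorded.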
* marks the source's active call; other numbers are inactive results; ? = inconclusive; / = no result shown; [ ] = remark or other dose. Unless noted, the call rests on the fitted dose curve; in most records, active means well fitted curve in the direction sought with a large enough effect; inconclusive means small, poorly fitted or top-dose-only effect, or another doubt; inactive means no such curve, though single readings can be large; an effect the other way counts as inactive or inconclusive. On the % scale 0 is the no-effect control and ±100 the full control effect.

SMILES	PKM2 activator	RORgamma inh	Gal4-VP16 FLuc	CtBP-E1A inh	Six1-Eya2 inh
O=C(Nc1ccncc1)c1cc(F)cc(F)c1	11.6%	?	25.1µM*	-0.9	6.0
Cc1ccc(NC(=S)N2CCN(Cc3ccccc3)CC2)c(C)c1	-11.7%	-3.9%	-9.8%	-0.6	-1.9
CCC(=O)Oc1ccc(C/C(=N\O)c2ccc(O)cc2O)o1	9.1%	2.24µM*	?	-4.9	-9.0
O=C(COC(=O)COc1ccc(Br)cc1)NC1CCS(=O)(=O)C1 (stereo not drawn)	/	/	/	0.6	5.6
CC(C)CC(=O)NC(=S)Nc1ccc(NC(=O)c2ccco2)cc1	-6.4%	12.6µM*	-15.3%	1.3	-4.1
CCOC(=O)C1C(C)=C(Nc2ccc(OC)cc2)C(=O)N1c1ccc(OC)cc1 (stereo not drawn)	-9.7%	4.5%	-2.9%	3.4	-2.2
O=S1(=O)C=C(Sc2nc3ccccc3s2)c2ccccc21	-0.2%	4.47µM*	2.82µM*	-5.9	-22.1
Cn1c(CSc2nc3ccccc3s2)nc2ccccc21	29.6%	11.2µM*	?	1.3	-1.6
COc1cccc(C(=O)NC(=S)Nc2ccc(Cl)cc2C(=O)O)c1	-5.6%	10µM*	7.08µM*	0.2	2.2
Cc1ccc(NC(=O)c2nc[nH]c2C(=O)N[C@@H](C)c2ccccc2)cc1	2.6%	1.12µM*	3.16µM*	-5.7	-6.1
Cc1cc(NC(=O)c2cc3cccc([N+](=O)[O-])c3[nH]2)ccc1F	-4.7%	34.6%	1.3%	-16.0	-16.0
CCn1nnnc1-c1ccc(OC)c(S(=O)(=O)NCc2ccccc2)c1	7.2%	38.2%	-6.1%	-19.0	-0.9
CCCCNC(=S)Nc1ccc(Oc2ccccc2)cc1	-7.6%	1.41µM*	5.62µM*	1.9	-10.4
CCCCN(C=O)c1c(CC)nc2ccc(C(=O)N3CCN(c4ccccc4)CC3)cn12	/	/	/	-6.8	3.7
O=C(CSc1n[nH]c(-c2ccccn2)n1)Nc1ccc(F)cc1	1.0%	7.94µM*	?	-94.8*	?
COCCn1c(C)cc(C(=O)CSc2nc3ccccc3s2)c1C	8.5%	14.1µM*	5.01µM*	-1.9	-16.8
COCCn1c(SCc2cccc(F)c2)nc2cc(C(=O)OC)ccc2c1=O	/	-5.0%	-2.9%	0.1	4.7
COc1ccc(Cl)cc1NC(=S)Nc1ccccc1F	-10.4%	?	?	0.5	4.0
CCc1ccc(OC)c(S(=O)(=O)Nc2ccc(Cc3ccncc3)cc2)c1	-5.2%	?	2.24µM*	-1.3	-3.2
COc1ccc(C(=O)Nc2cc(C(=O)c3ccccc3)c(C)oc2=O)cc1	?	-103.8%	10µM*	-3.2	-6.9
CC(=O)Nc1ccc(NC2CCCCC2NS(=O)(=O)c2ccc(Cl)cc2)cc1 (stereo not drawn)	/	26.0%	?	-3.7	-1.6
O=C(NN=C1CCCCC1)Nc1ccccc1Cl	/	/	/	1.7	-0.7
O=C(CC(=O)NCc1ccc(Cl)cc1)NCc1ccccc1	/	14.3%	5.1%	2.0	-3.9
N/C(=N\OC(=O)COc1ccc(Cl)cc1Cl)c1ccccn1	-11.4%	10µM*	?	/	-0.8
O=c1c2cc(Cl)ccc2[nH]c(=S)n1Cc1ccco1	10.3%	2.24µM*	5.62µM*	2.5	-4.5
SMILES	PKM2 activator	RORgamma inh	Gal4-VP16 FLuc	CtBP-E1A inh	Six1-Eya2 inh
O=C(NC(=S)N1CCOCC1)c1cc2ccccc2o1	-17.5%	1µM*	3.16µM*	1.8	4.4
COc1ccc([C@]23Cc4ccccc4C(O2)c2c(cc(C)n(Cc4ccccc4)c2=O)O3)cc1	11.3%[11.5 µM]	4.3%[10 µM]	?	/	/
COc1cccc(Cn2c(=S)[nH]c3ccc(N4CCOCC4)cc3c2=O)c1	-2.4%	2.82µM*	6.31µM*	14.3	-0.2
Cc1ccc(C2CCN(C(=S)NC(C)C)C2)cc1 (stereo not drawn)	-0.6%	?	-13.0%	9.7	6.8
CCC1CCCCN1C(=O)c1ccc(OC2CCN(C(=O)CCOC)CC2)cc1 (stereo not drawn)	/	19.5%	-4.4%	11.3	2.5
COc1ccc(C(=O)N2CCN(Cc3ccccc3)CC2)cc1[N+](=O)[O-]	1.7%[11.5 µM]	33.0%	-1.3%	/	-1.8
CN(C)c1ccc(-c2cc(NC=O)c3ncc(-c4ccc(F)c(Cl)c4)n3c2)cc1	/	/	/	?	-25.9
CCc1ccccc1NNC(=O)c1cc(C)on1	-6.0%	-1.2%	-4.0%	/	2.2
C/C(Cn1cnc([N+](=O)[O-])n1)=N\NC(=O)c1ccccc1	8.7%	22.4%	22.9%	6.7	9.7

Compound activity from PubChem.
